Measurements reported in the supplement of paper PMC8253809.

system: HGGX6 (H3.3 G34R paediatric high-grade glioma line); assay: growth inhibition (% activity, log2 RLU normalised to DMSO / staurosporine); higher = more growth inhibition; settings: 33 µM
Summary of the method: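 The growth-inhibition value comes from CellTiter-Glo luminescence, log2-transformed, normalised per plate to % activity between solvent and positive control wells, and taken as the median over replicates. Treatment of pHGG cell lines and H9-derived neural stem cells with approved drugs was at a single final concentration of about 33 μM, in triplicate, for 7 days at 37 °C, 5% CO2.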

Compound	growth inhibition
Cc1nnc(C(=O)NC(C)(C)c2nc(C(=O)NCc3ccc(F)cc3)c(O)c(=O)n2C)o1	-0.564%
Cn1c(=O)c2[nH]cnc2n(C)c1=O	0.444%
CCCCCCCCCCCCCCCCCCCCCCO	0.445%
CC(C(=O)O)c1ccc(-c2ccccc2)c(F)c1 (stereo not drawn)	1.43%
NC(N)=Nc1nc(CSCC/C(N)=N/S(N)(=O)=O)cs1	-1.75%
Nc1ccn(C[C@@H](CO)OCP(=O)(O)O)c(=O)n1	-0.434%
N[C@@H]1CN(c2c(F)cc3c(=O)c(C(=O)O)cn([C@@H]4C[C@@H]4F)c3c2Cl)CC12CC2	0.649%
C=Cc1c(C)c2cc3nc(cc4[nH]c(cc5nc(cc1[nH]2)C(C)=C5CCC(=O)O)c(CCC(=O)OC)c4C)C1(C)C3=CC=C(C(=O)OC)C1C(=O)OC (stereo not drawn)	0.712%
N=c1nc(N2CCCCC2)cc(N)n1O	-3.42%
CC(=O)OCC(=O)[C@@]1(O)[C@H](C)C[C@H]2[C@@H]3CCC4=CC(=O)C=C[C@]4(C)[C@@]3(F)[C@@H](O)C[C@@]21C	5.01%
Cc1ccc2c(Cl)cc(Cl)c(O)c2n1	3.09%
CCOC(=O)C1=C[C@@H](OC(CC)CC)[C@H](NC(C)=O)[C@@H](N)C1	0.263%
O=c1cc[nH]c(=O)[nH]1	0.91%
CC(C[N+](C)(C)C)OC(N)=O (stereo not drawn)	-2.06%
Cc1cccc(N(C)C(=S)Oc2ccc3ccccc3c2)c1	-3.78%
O=C1c2c(O)ccc(O)c2C(=O)c2c(NCCNCCO)ccc(NCCNCCO)c21	59%
CCN1CCCC1CNC(=O)c1cc(S(N)(=O)=O)ccc1OC (stereo not drawn)	0.912%
O=C1O[C@H]([C@@H](O)CO)C([O-])=C1O.[Na+]	-5.19%
